This is a sample that favours compounds with a hit; in the whole collection about 7.9% have one here.
KB-V1 MDR tox – qHTS assay for MDR1-selective chemotherapeutics: Primary screen using the drug-selected MDR subline cells KB-V1 | 400,000 compounds, 3.4% hits | KB-V1 MDR cells viability, CellTiter-Glo, 72 h | Potency, µM (highest dose often 46.1 µM), most hits filed as cytotoxic | AID 1347076, 2019; also: nearly all actives have a fitted effect of over 60% in size
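KB-V1 MDR subline cells in DMEM (phenol-red free, 10% FBS) exposed to compounds in qHTS concentration series for 72 h at 37 degrees C. Viability read by CellTiter-Glo luminescence; concentration-effect curves fitted after normalization and correction.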
HT1080NT lethal – qHTS for induction of synthetic lethality in tumor cells producing 2HG: qHTS for the HT-1080-NT fibrosarcoma cell line | Potency, µM (top dose mostly 46.1 µM), most hits filed as cytotoxic | AID 686970, 2013 | 360,000 compounds, 1.6% hits | HT-1080-NT fibrosarcoma viability, CellTiter-Glo ATP luminescence, 48 h;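 also: NT is the 2HG producing partner of a matched IDH1 knockdown line; nearly all actives have a fitted effect of over 55% in size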
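Luminescent CellTiter-Glo readout after 48 hours of compound exposure at 37 degrees C defined viability of HT-1080-NT cells. Activity was normalized to DMSO wells and cell-free media wells; concentration-response curves were fitted and assigned curve classes.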
MCF10A rereplic – A quantitative high throughput screen for small molecules that induce DNA re-replication in MCF 10a normal breast cells. MCF 10A DNA re-replication, Hoechst nuclear intensity, 48 h. Potency, µM (series often up to 46.1 µM), actives largely listed as activators. 350,000 compounds, 2.9% hits. AID 624296, 2012; also: nearly all actives have a fitted effect of over 50% in size
HT1080 IDH1KD tx – qHTS for induction of synthetic lethality in tumor cells producing 2HG: qHTS for the HT-1080-IDH1KD cell line | 360,000 compounds, 2% hits | AID 686971, 2013 | Potency, µM (highest dose often 46.1 µM), most hits filed as cytotoxic | HT-1080 IDH1 knockdown viability, ATP luminescence, 48 h
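Using the IDH1-knockdown HT-1080 line run in the same batch and compound series as the NT line, viability after 48 h at 37 °C was determined by CellTiter-Glo luminescence and expressed as % activity.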
KB-3-1 cytotox – qHTS assay for MDR1-selective chemotherapeutics: Primary screen using the parental adenocarcinoma cell KB-3-1. 400,000 compounds, 1.4% hits. AID 1347075, 2019. Potency, µM (series often up to 46.1 µM), actives largely listed as cytotoxic. KB-3-1 viability, CellTiter-Glo ATP luminescence, 72 h; also: nearly all actives have a fitted effect of over 60% in size
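Here the drug-naive KB-3-1 line serves as comparator for MDR sub-line selectivity; cells received compound titrations, 72 h at 37 °C, then CellTiter-Glo readout.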
SW480 rerep – A quantitative high throughput screen for small molecules that induce DNA re-replication in SW480 colon adenocarcinoma cells | SW480 DNA re-replication, Hoechst DNA content imaging, 48 h | Potency, µM (titrated, usually from 46.1 µM), most hits filed as activators | 340,000 compounds, 1.8% hits | AID 624297, 2012; also: nearly all actives have a fitted effect of over 55% in size
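Image-based read-out: total Hoechst fluorescence of nuclei (405 nm excitation, 500-530 nm emission), with hits raising the fraction of high-intensity nuclei. SW480 colon cells incubated 48 hr with compounds at 37 C.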
Numbers stand for hits; i = inactive; ? = inconclusive; nt = no result shown; ! = not active in a repeat; [ ] = another dose, or the depositor's remark. Calls follow the shape of the dose curve; as a rule, active = well fitted curve in the direction sought with a large enough effect; inconclusive = small, poorly fitted or top-dose-only effect, or another doubt; inactive = no such curve, though single readings can be large; an effect the other way counts as inactive or inconclusive.

SMILES	KB-V1 MDR tox	HT1080NT lethal	MCF10A rereplic	HT1080 IDH1KD tx	KB-3-1 cytotox	SW480 rerep
CC1(C)Cc2ccccc2-c2nnc(SCc3ccccc3)n21	i	i	i	i	i	i
O=c1c2ccccc2nc(/C=C/c2ccccc2)n1CCc1ccccc1	i	i	i	i	i	i
S=C(NCCc1ccccn1)Nc1cc(Cl)cc(Cl)c1	i	?	?	i	i	i
COc1ccc(N/C(=N\c2nc(C)cc(C)n2)NC(C)=O)cc1OC	i	i	i	i	i	i
COc1ccccc1NC(=O)CN1C(=O)CC(c2ccc(C)c(C)c2)=Nc2ccccc21	16µM	nt	nt	nt	i	nt
O=C(CSc1n[nH]c(-c2ccccn2)n1)Nc1ccccc1	i	?	i	21µM	?	?
O=C1Nc2cc(C(=O)NCCCN3CCOCC3)ccc2S/C1=C/c1ccccc1F	i	i	?	i	i	?
CN1C(=O)/C(=C/c2ccccc2Cl)Sc2ccc(C(=O)NCc3cccnc3)cc21	i	?	21µM	?	i	i
COc1cccc(NC(=O)COc2c(F)c(F)c(C(F)(F)F)c(F)c2F)c1	i	i	i	i	i	i
O=C1C2C(C(=O)N1c1ccncc1)C1C=CC2C12CC2 (configuration not stated)	i	i	i	i	i	i
COC(=O)c1ccccc1NC(=O)CCn1c(=O)oc2ccccc21	i	i	i	i	i	?
CC(=O)C1=C(O)C(=O)N(c2ccc(Br)cn2)C1c1ccc(Br)cc1 (configuration not stated)	?	?	?	?	3.7µM	?
Cn1nc(C(=O)Nc2cccc(C(=O)NC3CC3)c2)c2ccccc2c1=O	i	i	i	i	i	i
C/C(=N\NS(=O)(=O)c1ccc([N+](=O)[O-])cc1)c1ccc(NC(=O)c2ccco2)cc1	i	i	i	i	i	i
CCOC(=O)c1cc2c(=O)n3ccccc3nc2n(Cc2ccc(Cl)cc2)c1=N	i	i	1.6µM	i	i	2.1µM
Cc1oc(-c2ccc(C(=O)NCCC(C)C)cc2)nc1CN1CCc2ccccc21	?	nt	nt	nt	7.31µM	nt
CCC(c1nnnn1-c1ccc2c(c1)OCCO2)N1CCN(c2ccccc2OC)CC1 (configuration not stated)	7.3µM	i	nt	?	?	nt
CCCC(C)C(=O)Nc1nc(C)c(-c2csc(Nc3ccc(Cl)cc3)n2)s1 (configuration not stated)	i	i	i	i	8.2µM	?
COc1cc2[nH]c(=S)nc(NCc3cccnc3)c2cc1OC	i	i	i	i	i	i
CC(C)(C)c1ccc(C(=O)CCCSC2=C(C#N)C(c3ccco3)C3=C(CCCC3=O)N2)cc1 (configuration not stated)	10µM	?	?	i	?	?
COc1ccc(CCN2C(=O)c3[nH]nc(-c4ccccc4O)c3C2c2ccc(O)c(OC)c2)cc1 (configuration not stated)	i	nt	nt	nt	i	nt
CC(C)c1ccc(C2(C)NC(=O)N(C(C)C(=O)Nc3ccc(N4CCOCC4)cc3)C2=O)cc1 (configuration not stated)	i	i	?	i	i	6.5µM
O=C(N/N=C/C(Br)=C\c1ccccc1)c1cccs1	i	?	i	21µM	i	?
Cc1cccc(/C=C2\Sc3ccc(C(=O)N4CCCCC4)cc3N(C)C2=O)c1	?	18µM	i	i	i	i
CC(C)[C@@H]1NC(=O)c2cc([N+](=O)[O-])cc(I)c2NCCC[C@@H](C(N)=O)NC(=O)[C@H](CO)NC1=O	i	i	i	i	i	i
SMILES	KB-V1 MDR tox	HT1080NT lethal	MCF10A rereplic	HT1080 IDH1KD tx	KB-3-1 cytotox	SW480 rerep
O=C(NCC1CCCO1)c1cccc(NC(=O)c2ccccc2)c1 (configuration not stated)	i	i	i	i	i	i
O=C(N/N=C/c1ccc(N2CCCCC2)o1)c1ccccc1	i	i	23.1µM	?	?	?
CCN1CCN(C(=S)c2ccc(Cl)c(Cl)c2)CC1	14.6µM	i	i	i	i	i
COc1ccc(NC(=O)CSc2nnc(-c3cccs3)n2-c2ccccc2)cc1	i	23.1µM	?	?	i	?
COc1ccc(C(=O)NC(=S)Nc2ccccc2N2CCCCC2)cc1[N+](=O)[O-]	?	i	?	i	?	i
O=C(NC1CCCc2ccccc21)C1CCN(c2nnc(-n3cccc3)s2)CC1 (configuration not stated)	?	i	16.4µM	i	i	i
Clc1ccc(CN2CCC(c3nc4ccc(Cl)cc4[nH]3)CC2)cc1	21µM	i	?	i	?	?
CN1/C(=C\C=N\O)C(C)(C)c2ccccc21	i	i	i	i	i	i
C=CCC[C@@H](Cc1ccc(F)cc1)C(=O)OC[C@@H]1CCCN1C(=O)[C@@H](CC=C)CC(=O)N[C@@H](CO)Cc1ccccc1	i	i	i	i	16µM	i
O=C1C=C(c2ccc3c(c2)OCO3)C[C@@H](c2ccc3c(c2)OCO3)C1	i	i	i	i	i	i
C=CCNCCOCCOc1ccc(Cl)cc1C(C)(C)C	?	i	?	i	i	i
COc1ccc(C(=O)Nc2ccc3oc(-c4cccc5c(Br)cccc45)nc3c2)cc1	i	nt	nt	nt	i	nt
c1ccc(Cc2nn3c(COc4ccccc4)nnc3s2)cc1	i	i	i	i	i	i
CC(=O)N1Cc2ccccc2C(C)CC12CCCCC2 (configuration not stated)	16µM	i	i	i	i	i
COc1ccc(C(=O)NC(=S)Nc2cccc(Cl)c2N2CCOCC2)cc1[N+](=O)[O-]	i	i	i	i	i	7.3µM
CCOCCCn1c(SCc2nc3ccccc3s2)nc2ccccc2c1=O	2.3µM	?	?	?	12µM	?
Cc1ccc(CNS(=O)(=O)c2ccc(N3CCCCS3(=O)=O)cc2)cc1	i	nt	nt	nt	?	nt
O=C(c1nnc(-c2ccccc2)o1)C1CC1	i	i	i	i	i	i[1.84 µM]
CC1(C)Cc2c(c(-c3ccco3)nc3sc4c(NCCCO)ncnc4c23)CO1	?	i	i	i	i	i
Cc1ncc(S(=O)(=O)c2ccccc2)c(-c2ccccc2Cl)n1	i	i	i	i	i	i
O=c1cc(-c2ccccc2)[nH]c2ccc(F)cc12	?	?	2.06µM	2.31µM	1.16µM	1.64µM
CC(C)c1ccc2c(c1)CC[C@H]1[C@](C)(CN)CCC[C@]21C	?	18µM	i	21µM!	?	?
COc1ccc(/C=N/Nc2nonc2N)cc1OC	?	i	i	i	?	i

High-throughput results: PubChem BioAssay, National Center for Advancing Translational Sciences (NCATS)
